TDP1 block: TDP1 (human) enzyme inhibition. recombinant TDP1, AlphaScreen DNA substrate cleavage. Potency, µM (doses to about 130 µM), for the others: top-dose activity change, negative = inhibition, hits mostly inhibitors. actives 0.28% (n = 350,000); further: nearly all actives have a fitted effect of over 40% in size
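Enzyme-compound mixtures sat 15 min at room temperature, followed by a 5 min reaction with 15 nM final substrate and 10 min with AlphaScreen beads. Recombinant human Tdp1 was used at 1 nM final.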
DT40 TDP1 no CPT: qHTS for Inhibitors of human tyrosyl-DNA phosphodiesterase 1 (TDP1): qHTS in cells in absence of CPT. DT40 Tdp1-/- hTDP1 cells, no CPT, ATP luminescence, 48 h. Potency, µM (top dose mostly 46.2 µM), without a hit: top-dose activity change, negative = growth inhibition, hits mostly inhibitors. actives 15% (n = 420,000). AID 686978, 2013; further: nearly all actives have a fitted effect of over 55% in size
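Chicken DT40 Tdp1-/- cells complemented with human TDP1, screened without camptothecin (DMSO vehicle only), 400 cells/well. Compounds pin-transferred, cells incubated at 37 °C for at least 48 hr. Growth read as ATP-dependent luminescence (CellTiter-Glo, 30 min at RT).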
Gal4-VP16 FLuc: counter-screen for ROR gamma inhibitors: Gal4-VP16 reporter | actives 3.5% (n = 310,000) | Potency, µM (top dose mostly 53.6 µM), inactives show top-dose activity, negative = inhibition, actives largely listed as inhibitors | Drosophila S2 Gal4-VP16 UAS-luciferase, luminescence, 20 h;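 further: Gal4-VP16 expression switched on by copper sulfate through the metallothionein promoter; nearly all actives have a fitted effect of over 50% in size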
RORgamma inh: ROR gamma (mouse) transcription inhibition; P51450; Drosophila S2 Gal4-RORgamma UAS-luciferase reporter, 20 h; Potency, µM (top dose mostly 53.6 µM), for inactives: at the top dose activity change, negative = inhibition, usual class: inhibitors; actives 5.4% (n = 310,000); further: nearly all actives have a fitted effect of over 60% in size
Target sequence (P51450 whole entry, looked up, the tested form may be a part): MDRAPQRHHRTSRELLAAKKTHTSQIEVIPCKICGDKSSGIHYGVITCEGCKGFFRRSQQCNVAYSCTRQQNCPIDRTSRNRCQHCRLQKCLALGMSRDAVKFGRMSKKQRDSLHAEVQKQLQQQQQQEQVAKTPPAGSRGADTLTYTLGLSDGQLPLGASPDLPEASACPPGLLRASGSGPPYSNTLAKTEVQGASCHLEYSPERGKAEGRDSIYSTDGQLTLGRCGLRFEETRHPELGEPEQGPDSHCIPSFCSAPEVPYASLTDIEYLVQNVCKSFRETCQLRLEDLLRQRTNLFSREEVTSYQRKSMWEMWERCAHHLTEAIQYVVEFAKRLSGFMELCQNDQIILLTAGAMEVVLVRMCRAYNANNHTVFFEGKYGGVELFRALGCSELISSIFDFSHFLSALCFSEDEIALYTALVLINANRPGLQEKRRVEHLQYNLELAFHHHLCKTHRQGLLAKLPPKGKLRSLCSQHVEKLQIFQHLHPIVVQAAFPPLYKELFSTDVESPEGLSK
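Stably transfected Drosophila Schneider cells are the test system, with ROR gamma fused to Gal4 and luciferase under UAS control; luminescence is read after 20 hr of 700 uM copper sulfate induction at ambient temperature.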
TDP1 cell CPT: growth inhibition of DT40 Tdp1-/-;hTDP1 cells with camptothecin (screen for TDP1 inhibitors); chicken DT40 Tdp1-/-;hTDP1 cells + 20 nM CPT, ATP luminescence, 48 h; Potency, µM (doses to about 46.2 µM), inactives show top-dose activity change, negative = growth inhibition, actives largely listed as inhibitors; actives 12% (n = 420,000); AID 686979; further: nearly all actives have a fitted effect of over 55% in size
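Chicken DT40 Tdp1-/- cells complemented with human TDP1, 400 cells/well, exposed to compounds plus 20 nM camptothecin for at least 48 h at 37 C; viability read as ATP content by CellTiter-Glo luminescence.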
Active calls of the source: *; ? = inconclusive; · = no result given; [ ] = remark or other dose. Sampled rows, rich in hits. Any-hit rate of the full collection: about 19%. The call rests on the fitted dose curve; in most records, active means well fitted curve in the direction sought with a large enough effect; inconclusive means small, poorly fitted or top-dose-only effect, or another doubt; inactive means no such curve, though single readings can be large; an effect the other way counts as inactive or inconclusive. On the % scale 0 is the no-effect control and ±100 the full control effect; potency means the concentration at half of the fitted maximal effect.

SMILES	TDP1 block	DT40 TDP1 no CPT	Gal4-VP16 FLuc	RORgamma inh	TDP1 cell CPT
Cc1ccc(C(=O)N2CCc3cc4c(cc3C2C)OCCCO4)cc1 (configuration not stated)	8%	?	-1%	2%	23µM*
Cc1nc(SCc2nc3ccccc3[nH]2)c2oc3ccc(Br)cc3c2n1	2%	·	·	·	·
O=C(Cn1ncc2c3ccccc3n(Cc3ccccc3F)c2c1=O)NCCCc1ccccc1	0%	18µM*	·	·	?
CCOC(=O)N1CCC(NS(=O)(=O)c2ccc3c(c2)oc(=O)n3C)CC1	1%	-15%	0%	9%	-15%
CCn1nc(C(=O)Nc2cccc(S(=O)(=O)N3CCCC3)c2)c2ccccc2c1=O	0%	?	·	·	?
C[C@@H](C(=O)Nc1ccc2ccccc2c1)[C@@H]1C[C@@]1(C)[C@@H](NS(=O)(=O)c1ccccc1)c1ccccc1	3%	·	-9%	42%	·
COc1ncc2nc(-c3ccccc3)c(=O)n(C[C@H]3CCCO3)c2n1	·	-19%	-1%	-16%	16%
O=C(NC1CCCC1)C(c1ccco1)N(C(=O)c1ccco1)c1ccccc1 (configuration not stated)	·	15µM*	-18%	19%	2%
COc1ccc(NC(=S)NC(=O)c2cncc(Br)c2)c(OC)c1	·	-6%	?	2.5µM*	-2%
CC(C)c1nc2sc3ccccc3c(=O)c2c(=O)n1Cc1ccccc1	6%	15µM*	2%	0%	16µM*
COC(=O)CNC(=O)C(C)(C)Oc1ccc(Cl)cc1	6%	-17%	3%	-28%	-20%
CCN1C(=O)/C(=C/C=C2\C=CN(CC)c3ccccc32)SC1=S	5%	16µM*	-6%	14%	16µM*
CN1CCN(c2ccc(CNS(=O)(=O)c3ccc(Cl)cc3)cc2)CC1	3%	12µM*	-9%	2%	?
COc1ccc(/C=C\c2nccc3c2[nH]c2ccccc23)cc1	1%	?	·	·	?
CCCC[C@@H](C)/C=C(C)/C=C(\C)C(=O)NC1=C[C@@](O)(/C=C/C=C/C=C/C(=O)NC2=C(O)CCC2=O)[C@@H]2O[C@@H]2C1=O	-2%	·	1.3µM*	0.45µM*	·
CCNC(=S)NNC(=O)C(c1ccccc1)c1ccccc1	8%	-6%	11µM*	3.2µM*	1%
COc1ccc(C(=O)Nc2cccc(C(=O)O)c2)cc1S(=O)(=O)N1CCCC1	3%[56.1 µM]	-2%	-8%	15%	3%
Cc1cccc(C(=O)Nc2cccc(OCc3cc(=O)n4cccc(C)c4n3)c2)c1	-5%	-6%	·	·	9%
COc1cc(Nc2nc(SCC#N)nc3ccccc23)cc(OC)c1OC	1%	-7%	1%	-9%	4%
CCC(Sc1nc2cc(OC)c(OC)cc2c(=O)n1Cc1ccco1)C(=O)NCCOC (configuration not stated)	-4%	-28%	2%	-9%	-24%
Fc1ccccc1COc1cccc(/C=N/n2cnnc2)c1	-2%	3%	-6%	24%	-34%
O=C(OCc1ccccc1)c1cc(S(=O)(=O)N2CCCCC2)ccc1N1CCOCC1	-1%	?	·	·	?
CN(C)C(=S)NC(=O)C(c1ccccc1)c1ccccc1	5%	?	?	1.4µM*	8%
CC(C)[C@H](NC(=O)OC(C)(C)C)c1cc(C(=O)NCCc2c[nH]c3ccccc23)c(N)s1	·	21µM*	·	·	16µM*
Cc1ccc(C)c(/C=C/C(=O)c2ccccc(=O)c2O)c1	9%	6.5µM*	5µM*	3.2µM*	10µM*
C/C(=N/Oc1nc(C)cc(C)n1)c1ccc(Cl)cc1Cl	1%	?	?	10µM*	?
CCOC(=O)c1noc2ncn(CC(=O)Nc3ccc(F)cc3Cl)c(=O)c12	3%	·	·	·	·
COc1ccc(C(N)=O)cc1NC(=O)c1cccc(F)c1	5%	1%	-9%	1%	18%
